Results taken from PubChem BioAssay (NCATS).
Inconclusive results are not listed. The source made the active and inactive calls. Unless noted, calls come from the whole dose curve.

Key:
[1] = molecular target: Estrogen receptor (Homo sapiens) (UniProt P03372); assay: qHTS assay for small molecule antagonists of estrogen receptor alpha signaling (AID 588513; active = well fitted curve in the direction sought with a large enough effect in the signal ratio, with a control signal flat, not every such curve was filed as active; the % refers to the signal ratio; note: % is set by controls: 0 for no effect and ±100 for the full control effect)
Procedure, shortened: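 Beta-lactamase reporter, antagonist mode, HEK 293 GripTite cells; 0.5nM E2 stimulus, 18 h, 37 C; CCF4 dye 2 h RT; fluorescence. IC50 and efficacy from Hill fits, normalized to E2 and DMSO.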

[2] = molecular target: Estrogen receptor (Homo sapiens) (UniProt P03372); assay: qHTS assay for small molecule agonists of estrogen receptor alpha signaling (AID 588514);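 note: 0% = vehicle only and 100% = reference agonist; nearly all actives have a fitted effect of over 70% in size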
Procedure, shortened: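 Reporter-gene assay. […] controls beta-lactamase in HEK 293 GripTite cells; after 18 hrs with compound, CCF4 substrate is added for 2 hrs and fluorescence is read.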

[3] = molecular target: Androgen receptor (Homo sapiens) (UniProt P10275); assay: qHTS assay for small molecule agonists of androgen receptor signaling (AID 588515; active = well fitted curve in the direction sought with a large enough effect in the signal ratio, with a control signal flat; the % refers to the signal ratio; note: % is set by controls: 0 for no effect and ±100 for the full control effect); conditions: AR-UAS-bla HEK293, beta-lactamase ratio, agonist 16 h; stronger effect = higher value
Procedure, shortened: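 EC50 and efficacy came from Hill fits of titrations (up to 92 uM) normalized to 30 nM R1881 as 100% and DMSO as 0%. Compound exposure was 16 h at 37 C on AR-UAS-bla HEK293 cells, with a 405/460/530 nm CCF4 fluorescence read.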

[4] = molecular target: Androgen receptor (Homo sapiens) (UniProt P10275); assay: qHTS assay for small molecule antagonists of androgen receptor signaling (AID 588516; active = well fitted curve in the direction sought with a large enough effect in the signal ratio, with a control signal flat, not every such curve was filed as active; the % refers to the signal ratio; note: % is set by controls: 0 for no effect and ±100 for the full control effect)
Procedure, shortened: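 HEK293 AR-UAS-bla cells, 10% dialyzed FBS medium; cpd titration + R1881 10 nM final, 16 h 37 C; CCF4 2 h RT; FRET ratio; IC50/efficacy via Hill fit.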

[5] = molecular target: Bile acid receptor (Homo sapiens) (UniProt Q96RI1); assay: qHTS assay for small molecule antagonists of farnesoid X receptor signaling (AID 588526); note: % is set by controls: 0 for no effect and ±100 for the full control effect
Procedure, shortened: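 Beta-lactamase reporter antagonist mode: HEK293T FXR-UAS-bla cells, titrated compound, CDCA stimulation, 16 h 37 C, CCF4 dye 2 h RT. Data normalized to CDCA 50 uM and DMSO; Hill-fit IC50.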

[6] = molecular target: Bile acid receptor (Homo sapiens) (UniProt Q96RI1); assay: qHTS assay for small molecule agonists of farnesoid X receptor signaling (AID 588527); conditions: HEK293T FXR-UAS-bla, beta-lactamase ratio, 16 h; activation: stronger effect = higher value;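 note: series mostly up to about 77 µM; 0% = vehicle basal and 100% = reference agonist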
Procedure, shortened: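 Read-out: beta-lactamase reporter fluorescence with CCF4 substrate in GeneBLAzer FXR-UAS-bla HEK293T cells, after 16 h compound exposure at 37 C. Response scaled between DMSO basal (0%) and chenodeoxycholic acid at 100 uM (100%).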

[7] = molecular target: Glucocorticoid receptor (Homo sapiens) (UniProt P04150); assay: qHTS assay for small molecule agonists of glucocorticoid receptor signaling (AID 588532; active = well fitted curve in the direction sought with a large enough effect in the signal ratio, with a control signal flat; the % refers to the signal ratio;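 note: 100% = dexamethasone at 0.1 µM and 0% = DMSO only wells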); conditions: HeLa MMTV-bla, beta-lactamase ratio, agonist, 18 h; activation: stronger effect = higher value, percent of dexamethasone control, DMSO zero
Procedure, shortened: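 Quantitative HTS using CellSensor MMTV-bla HeLa cells in charcoal/dextran-treated serum; compounds tested up to 92 uM. After 18 h at 37 C, CCF4 dye reported reporter induction.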

[8] = molecular target: Peroxisome proliferator-activated receptor delta (Homo sapiens) (UniProt Q03181); assay: qHTS assay for small molecule agonists of peroxisome proliferator-activated receptor delta signaling (AID 588534);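 note: 0% = DMSO basal wells and 100% = positive control agonist at 10 µM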
Procedure, shortened: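 Reporter cells were plated and held 5 hrs at 37 C before compounds were added. After 18 hrs at 37 C, CCF4 dye was loaded for 2 hrs at RT and fluorescence measured.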

[9] = qHTS assay for small molecule antagonists of peroxisome proliferator-activated receptor delta signaling (AID 588535; active = well fitted inhibition curve with a large enough effect in the signal ratio, with a control signal flat, not every such curve was filed as active; the % refers to the signal ratio;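 for max response: cells co-treated with a PPAR-delta agonist as stimulator during compound exposure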); conditions: HEK293T PPARd-UAS-bla, beta-lactamase FRET ratio, 18 h; 460 nm channel
Procedure, shortened: (§1)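 Cell-based beta-lactamase assay in antagonist mode: 4000 HEK293T PPAR-delta-UAS-bla cells per well, 5 hr preincubation then 18 hr compound incubation at 37 C. IC50 obtained by Hill equation fitting.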

[10] = molecular target: Peroxisome proliferator-activated receptor delta (Homo sapiens) (UniProt Q03181); assay: as above
Procedure, shortened: as §1

[11] = molecular target: Peroxisome proliferator-activated receptor gamma (Homo sapiens) (UniProt P37231); assay: qHTS assay for small molecule agonists of peroxisome proliferator-activated receptor gamma signaling (AID 588536; active = well fitted curve in the direction sought with a large enough effect in the signal ratio, with a control signal flat, not every such curve was filed as active; the % refers to the signal ratio;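 note: 0% = DMSO basal wells and 100% = rosiglitazone at 2 µM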)
Procedure, shortened: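 Test agents, titrated, stimulated HEK293 UAS-bla cells overnight (16 h, 37 C). Substrate CCF4 was then added for two hours at room temperature before fluorescence reading.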

[12] = molecular target: Vitamin D3 receptor (Homo sapiens) (UniProt P11473); assay: qHTS assay for small molecule agonists of vitamin D receptor signaling (AID 588543);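 note: 0% = DMSO basal and 100% = reference agonist control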
Procedure, shortened: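 β-lactamase reporter, VDR-UAS-bla HEK293T, agonist mode. Cells plated 5 h at 37 °C, compound titration 16 h at 37 °C, CCF4 dye 2 h RT, ratio 460/530 nm. Hill fit → EC50, efficacy vs 50 nM 1α,25-(OH)2D3.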

[13] = qHTS assay for small molecule agonists of retinoid X receptor alpha signaling (AID 588544); conditions: HEK293T RXRa-UAS-bla, beta-lactamase reporter, 18 h; 530 nm emission;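 for activation: 0% = DMSO basal wells and 100% = reference agonist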
[14] = molecular target: Retinoic acid receptor RXR-alpha (Homo sapiens) (UniProt P19793); assay: as above
[15] = molecular target: Thyroid hormone receptor beta (Homo sapiens) (UniProt P10828); assay: qHTS assay for small molecule agonists of thyroid hormone receptor beta signaling (AID 588545)
Procedure, shortened: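 Agonist activity was read as beta-lactamase CCF4 fluorescence (405 ex, 460/530 em), scaled between DMSO (0%) and 10 nM T3 (100%), then Hill-fitted for EC50 and efficacy. HEK 293 TR-UAS-bla cells in 2% charcoal/dextran FBS medium were exposed 18 h at 37 C.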

[16] = qHTS assay for small molecule antagonists of retinoid X receptor alpha signaling (AID 588546; active = well fitted inhibition curve with a large enough effect in the signal ratio, with a control signal flat, not every such curve was filed as active; the % refers to the signal ratio); conditions: HEK293T RXRa-UAS-bla, beta-lactamase ratio, antagonist mode; measured here: W530 green channel, cytotoxicity proxy
Procedure, shortened: (§2)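 Beta-lactamase reporter inhibition, read as CCF4 fluorescence ratio (ex 405, em 460/530 nm) after 2 h at RT. HEK293T UAS-bla cells, 2500/well, were stimulated with 9-cis-RA at 500 or 100 nM final alongside test compound for 18 h at 37 C.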

[17] = molecular target: Retinoic acid receptor RXR-alpha (Homo sapiens) (UniProt P19793); assay: as above; conditions: HEK293T RXRa-UAS-bla, beta-lactamase ratio, antagonist mode
Procedure, shortened: as §2

[18] = qHTS assay for small molecule agonists of the antioxidant response element (ARE) signaling pathway (AID 651741; active = well fitted activation curve with a large enough effect in the signal ratio; the % refers to the signal ratio; note: potency is the fitted concentration of half-maximal effect)
Procedure, shortened: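 Seeding 2,000 ARE-bla HepG2 cells per well preceded a 5 h incubation at 37 C/5% CO2 and a 16 h compound exposure at 37 C. Beta-lactamase reporter activity was then quantified by fluorescence after 2 h with LiveBLAzer B/G FRET substrate.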

[19] = qHTS assay for small molecule activators of the p53 signaling pathway (AID 651743; active = well fitted activation curve with a large enough effect in the signal ratio, not every such curve was filed as active; the % refers to the signal ratio; note: series mostly up to about 92 µM; % of control where 0% means no effect); conditions: HCT-116 p53RE-bla, beta-lactamase FRET ratio, 16 h; activation: stronger effect = higher value
Procedure, shortened: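 Screen for p53 pathway agonists uses stably transfected p53RE-bla HCT-116 cells, 4,000 per well, treated 16 h at 37 C with compounds in DMSO.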

[20] = qHTS assay for small molecule activators of the nuclear factor-kappa B (NF-kB) signaling pathway (AID 651749; active = well fitted activation curve with a large enough effect in the signal ratio; the % refers to the signal ratio; note: series mostly up to about 77 µM; % of control where 0% means no effect); conditions: NF-kB-bla ME-180 cells, beta-lactamase FRET ratio, 16 h; activation: stronger effect = higher value
Procedure, shortened: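 Stably transfected ME-180 line; NF-kB response element upstream of beta-lactamase. Treatment: compound or DMSO, 16 hr. Detection: fluorescent FRET substrate.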

[21] = qHTS assay for environmental chemicals that activate the Aryl hydrocarbon Receptor (AhR) signaling pathway (AID 651777; active = well fitted curve in the direction sought with a large enough effect; an effect the other way counts as inactive or inconclusive; note: % of control where 0% means no effect; nearly all actives have a fitted effect of over 15% in size); conditions: 1A2-DRE human hepatoma cells, luciferase, 24 h; activation: stronger effect = higher value
Procedure, shortened: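 Human hepatoma 1A2-DRE cells stably carrying a DRE/CYP1A2 promoter–luciferase reporter, 1,200 cells/well, exposed to compound 24 hr at 37 C. Luciferase read by One-Glo luminescence after 30 min at room temperature; increased signal marks AhR activation.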

[22] = molecular target: Peroxisome proliferator-activated receptor alpha (Homo sapiens) (UniProt Q07869); assay: qHTS assay for small molecule agonists of the peroxisome proliferator-activated receptor alpha (PPARalpha) signaling pathway (AID 651778; active = well fitted curve in the direction sought with a large enough effect; an effect the other way counts as inactive or inconclusive; note: % of control where 0% means no effect); conditions: PathHunter PPARalpha complementation, chemiluminescence, 6 h; max response: stronger effect = higher value
Procedure, shortened: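 Chemiluminescence from complemented enzyme reported PPARalpha activation in cells after 6 hr of compound treatment at 37 C. The detection reagent was incubated for 60 min at room temperature, and compounds were scored as agonists.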

[23] = qHTS assay for small molecule agonists of the antioxidant response element (ARE) signaling pathway measured by Nrf2-dependant transcriptional activity - cell viability counter screen (AID 720653; active = well fitted curve in the direction sought with a large enough effect in the repeat runs; an effect the other way counts as inactive or inconclusive; note: % is set by controls: 0 for no effect and ±100 for the full control effect); conditions: ARE-bla HepG2 viability, CellTiter-Glo ATP luminescence, 16 h; max response: stronger effect = lower value
Procedure, shortened: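 Cytotoxicity counter screen: intracellular ATP quantified by CellTiter-Glo luminescence in the same ARE-bla HepG2 plates, after 16 h compound exposure and a 2 h beta-lactamase substrate step.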

[24] = qHTS assay for cell viability of HEK293 cells (AID 743288; active = well fitted curve in the direction sought with a large enough effect; an effect the other way counts as inactive or inconclusive; note: % is set by controls: 0 for no effect and ±100 for the full control effect; nearly all actives have a fitted effect of over 50% in size); conditions: ATP luminescence (CellTiter-Glo), 18 h; max response: stronger effect = lower value
Procedure, shortened: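 Environmental chemicals tested in qHTS format against parental HEK293 cells; 18 h treatment, 37 C; read-out ATP luminescence (CellTiter-Glo), 30 min RT development.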

[25] = qHTS assay for cell viability of the p53RE-bla HCT-116 cell line (AID 743292; active = well fitted curve in the direction sought with a large enough effect; an effect the other way counts as inactive or inconclusive; note: % is set by controls: 0 for no effect and ±100 for the full control effect; nearly all actives have a fitted effect of over 55% in size)
Procedure, shortened: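 CellSensor p53RE-bla HCT-116 cells (4,000/well) pre-incubated 5 h at 37 C, then exposed to compounds in DMSO for 16 h at 37 C. Viability read as ATP content by CellTiter-Glo luminescence after 30 min at room temperature.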

[26] = molecular target: Nuclear receptor subfamily 1 group I member 2 (Rattus norvegicus) (UniProt Q9R1A7); assay: qHTS assay for small molecule activators of the rat pregnane X receptor (rPXR) signaling pathway (AID 651751; call rule not given here; note: 0% is about no effect); conditions: rPXR reporter cells, luciferase (One-Glo), 24 h
[27] = qHTS assay for small molecule activators of the human pregnane X receptor (PXR) signaling pathway (AID 720659; call rule not given here; note: 0% is about no effect)
[28] = molecular target: Cytochrome P450 3A4 (Homo sapiens) (UniProt P08684); assay: qHTS Assay for Inhibitors and Substrates of Cytochrome P450 3A4 (AID 884; active = well fitted curve in the direction sought with a large enough effect; an effect the other way counts as inactive or inconclusive; note: potency is the fitted concentration of half-maximal effect; nearly all actives have a fitted effect of over 50% in size)
Procedure, shortened: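 20 nM human CYP3A4 with 25 uM Luciferin-PPXE (at KM) in 200 mM KPO4, preincubated 10 min with compound; NADPH regeneration started a 60 min RT reaction. Luciferin detected by luminescence, normalized to 57 uM ketoconazole as full inhibition.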

[29] = molecular target: Cytochrome P450 3A4 (Homo sapiens) (UniProt P08684); assay: qHTS Assay for Activators of Cytochrome P450 3A4 (AID 885; active = well fitted curve in the direction sought with a large enough effect; an effect the other way counts as inactive or inconclusive; note: nearly all actives have a fitted effect of over 65% in size)
Procedure, shortened: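 Steps: enzyme/substrate mix dispensed; compound added, 10 min RT; NADPH regeneration solution added, 60 min RT; luciferin detection buffer stops reaction; 20 min later luminescence measured.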

[30] = molecular target: DNA dC->dU-editing enzyme APOBEC-3G (Homo sapiens) (UniProt Q9HC16); assay: qHTS for inhibitors of Vif-A3G interactions: Validation (AID 588379; active = well fitted curve in the direction sought with a large enough effect; an effect the other way counts as inactive or inconclusive; note: 0% is about no effect)
Procedure, shortened: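 HeLa cells stably expressing Vif and A3G-eYFP, 700 cells/well, incubated overnight at 37 deg C, then exposed to compound overnight at 37 deg C. Inhibition of Vif-mediated degradation read as increased yellow fluorescence (Ex 488/Em 500-530) by laser-scanning cytometry.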

Sequence of Estrogen receptor (Homo sapiens) (P03372 whole entry, looked up): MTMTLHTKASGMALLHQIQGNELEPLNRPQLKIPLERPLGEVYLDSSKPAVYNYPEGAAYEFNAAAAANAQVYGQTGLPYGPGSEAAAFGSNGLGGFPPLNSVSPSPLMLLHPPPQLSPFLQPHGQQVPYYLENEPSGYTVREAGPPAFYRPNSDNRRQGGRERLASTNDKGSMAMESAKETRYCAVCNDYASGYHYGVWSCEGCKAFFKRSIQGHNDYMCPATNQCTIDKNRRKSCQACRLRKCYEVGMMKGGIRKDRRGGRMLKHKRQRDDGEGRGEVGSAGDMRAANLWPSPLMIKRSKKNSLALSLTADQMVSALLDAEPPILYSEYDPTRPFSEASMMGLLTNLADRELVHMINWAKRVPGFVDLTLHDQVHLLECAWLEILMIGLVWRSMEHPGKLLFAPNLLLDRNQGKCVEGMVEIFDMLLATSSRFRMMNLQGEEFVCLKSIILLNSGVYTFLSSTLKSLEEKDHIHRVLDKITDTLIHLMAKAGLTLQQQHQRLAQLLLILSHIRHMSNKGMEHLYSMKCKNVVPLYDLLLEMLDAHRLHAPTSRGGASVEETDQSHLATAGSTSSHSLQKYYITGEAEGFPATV
Sequence of Cytochrome P450 3A4 (Homo sapiens) (P08684 whole entry, looked up): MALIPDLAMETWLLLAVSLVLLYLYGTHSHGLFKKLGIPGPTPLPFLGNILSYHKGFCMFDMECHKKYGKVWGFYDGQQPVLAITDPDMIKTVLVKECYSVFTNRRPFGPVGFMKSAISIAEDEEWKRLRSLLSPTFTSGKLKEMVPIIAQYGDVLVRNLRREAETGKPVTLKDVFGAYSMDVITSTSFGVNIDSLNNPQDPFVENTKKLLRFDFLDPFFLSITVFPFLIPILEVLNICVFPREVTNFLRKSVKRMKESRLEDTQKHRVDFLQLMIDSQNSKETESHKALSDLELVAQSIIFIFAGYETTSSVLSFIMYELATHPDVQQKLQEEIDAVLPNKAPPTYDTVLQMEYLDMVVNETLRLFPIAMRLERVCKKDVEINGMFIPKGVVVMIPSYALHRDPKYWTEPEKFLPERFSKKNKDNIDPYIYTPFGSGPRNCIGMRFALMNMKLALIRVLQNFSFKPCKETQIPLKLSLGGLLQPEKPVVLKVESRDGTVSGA
Sequence of Bile acid receptor (Homo sapiens) (Q96RI1 whole entry, looked up): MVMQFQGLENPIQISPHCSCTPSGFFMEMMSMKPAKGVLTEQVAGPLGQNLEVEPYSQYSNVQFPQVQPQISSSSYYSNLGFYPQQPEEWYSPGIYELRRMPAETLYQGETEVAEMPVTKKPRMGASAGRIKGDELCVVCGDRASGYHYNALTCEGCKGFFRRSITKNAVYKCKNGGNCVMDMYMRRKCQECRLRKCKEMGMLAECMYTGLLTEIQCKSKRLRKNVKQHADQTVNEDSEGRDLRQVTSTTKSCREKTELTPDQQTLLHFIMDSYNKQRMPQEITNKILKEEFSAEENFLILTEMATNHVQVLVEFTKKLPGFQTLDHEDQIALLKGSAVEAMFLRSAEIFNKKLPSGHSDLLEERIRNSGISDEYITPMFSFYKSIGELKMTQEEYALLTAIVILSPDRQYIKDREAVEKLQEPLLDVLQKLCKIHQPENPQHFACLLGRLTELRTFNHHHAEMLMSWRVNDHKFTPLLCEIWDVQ
Sequence of Androgen receptor (Homo sapiens) (P10275 whole entry, looked up): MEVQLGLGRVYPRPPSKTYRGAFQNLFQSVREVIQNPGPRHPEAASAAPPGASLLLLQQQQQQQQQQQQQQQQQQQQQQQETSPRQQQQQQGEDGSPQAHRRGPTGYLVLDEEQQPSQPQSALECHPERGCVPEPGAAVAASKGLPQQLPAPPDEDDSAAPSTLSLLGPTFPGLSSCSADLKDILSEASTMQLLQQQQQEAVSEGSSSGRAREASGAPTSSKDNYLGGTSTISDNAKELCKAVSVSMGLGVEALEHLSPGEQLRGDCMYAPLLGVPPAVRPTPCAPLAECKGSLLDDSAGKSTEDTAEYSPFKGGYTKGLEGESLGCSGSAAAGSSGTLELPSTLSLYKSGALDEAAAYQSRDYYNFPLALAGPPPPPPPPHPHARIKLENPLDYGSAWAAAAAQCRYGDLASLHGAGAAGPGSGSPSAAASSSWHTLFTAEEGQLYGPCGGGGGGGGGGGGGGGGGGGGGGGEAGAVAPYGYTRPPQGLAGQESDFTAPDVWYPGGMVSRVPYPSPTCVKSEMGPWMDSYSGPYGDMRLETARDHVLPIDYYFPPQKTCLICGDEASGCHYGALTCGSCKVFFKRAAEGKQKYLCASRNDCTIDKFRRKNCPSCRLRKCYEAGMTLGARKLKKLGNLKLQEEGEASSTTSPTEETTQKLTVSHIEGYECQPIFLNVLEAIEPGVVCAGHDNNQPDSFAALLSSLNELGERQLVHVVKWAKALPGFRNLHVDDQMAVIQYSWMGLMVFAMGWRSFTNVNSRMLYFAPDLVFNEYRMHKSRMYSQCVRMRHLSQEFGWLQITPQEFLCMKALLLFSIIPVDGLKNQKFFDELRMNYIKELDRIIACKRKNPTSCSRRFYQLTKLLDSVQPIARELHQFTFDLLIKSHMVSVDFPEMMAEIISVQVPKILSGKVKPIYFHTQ
Sequence of Retinoic acid receptor RXR-alpha (Homo sapiens) (P19793 whole entry, looked up): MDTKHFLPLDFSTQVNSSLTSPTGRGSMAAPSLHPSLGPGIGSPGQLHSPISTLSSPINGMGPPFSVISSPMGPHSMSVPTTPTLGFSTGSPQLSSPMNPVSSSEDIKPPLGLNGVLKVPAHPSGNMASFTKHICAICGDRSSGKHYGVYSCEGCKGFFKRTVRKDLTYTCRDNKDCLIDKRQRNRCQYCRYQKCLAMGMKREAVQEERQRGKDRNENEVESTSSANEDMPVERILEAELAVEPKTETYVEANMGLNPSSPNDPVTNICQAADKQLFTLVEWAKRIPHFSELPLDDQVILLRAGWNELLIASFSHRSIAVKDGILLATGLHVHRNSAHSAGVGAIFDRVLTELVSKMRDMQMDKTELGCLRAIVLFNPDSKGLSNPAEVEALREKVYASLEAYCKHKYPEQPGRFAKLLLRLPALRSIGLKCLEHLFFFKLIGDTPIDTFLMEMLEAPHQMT
Sequence of Peroxisome proliferator-activated receptor delta (Homo sapiens) (Q03181 whole entry, looked up): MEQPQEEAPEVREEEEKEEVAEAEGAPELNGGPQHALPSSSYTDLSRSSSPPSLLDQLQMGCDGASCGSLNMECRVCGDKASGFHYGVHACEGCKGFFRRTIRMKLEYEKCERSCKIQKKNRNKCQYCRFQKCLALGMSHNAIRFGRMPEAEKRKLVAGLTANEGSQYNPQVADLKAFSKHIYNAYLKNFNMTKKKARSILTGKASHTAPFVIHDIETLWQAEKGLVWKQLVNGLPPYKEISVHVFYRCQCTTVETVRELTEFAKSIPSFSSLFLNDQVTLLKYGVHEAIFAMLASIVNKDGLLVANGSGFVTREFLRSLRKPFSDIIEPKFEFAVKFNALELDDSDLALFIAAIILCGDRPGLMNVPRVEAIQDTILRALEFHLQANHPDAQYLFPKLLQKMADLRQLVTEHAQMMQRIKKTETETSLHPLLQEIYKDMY
Sequence of Thyroid hormone receptor beta (Homo sapiens) (P10828 whole entry, looked up): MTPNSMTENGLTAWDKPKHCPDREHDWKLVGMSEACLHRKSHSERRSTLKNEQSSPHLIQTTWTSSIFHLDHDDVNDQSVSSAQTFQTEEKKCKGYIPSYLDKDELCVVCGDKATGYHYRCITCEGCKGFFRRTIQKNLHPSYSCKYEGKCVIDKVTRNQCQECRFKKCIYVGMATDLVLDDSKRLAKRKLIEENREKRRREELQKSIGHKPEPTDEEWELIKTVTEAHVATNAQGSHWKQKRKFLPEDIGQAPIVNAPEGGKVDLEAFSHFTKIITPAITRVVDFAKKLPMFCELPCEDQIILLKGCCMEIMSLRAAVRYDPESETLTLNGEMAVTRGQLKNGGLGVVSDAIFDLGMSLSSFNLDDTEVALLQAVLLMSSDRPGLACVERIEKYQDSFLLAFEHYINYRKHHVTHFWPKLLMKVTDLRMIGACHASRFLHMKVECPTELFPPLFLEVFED
Sequence of DNA dC->dU-editing enzyme APOBEC-3G (Homo sapiens) (Q9HC16 whole entry, looked up): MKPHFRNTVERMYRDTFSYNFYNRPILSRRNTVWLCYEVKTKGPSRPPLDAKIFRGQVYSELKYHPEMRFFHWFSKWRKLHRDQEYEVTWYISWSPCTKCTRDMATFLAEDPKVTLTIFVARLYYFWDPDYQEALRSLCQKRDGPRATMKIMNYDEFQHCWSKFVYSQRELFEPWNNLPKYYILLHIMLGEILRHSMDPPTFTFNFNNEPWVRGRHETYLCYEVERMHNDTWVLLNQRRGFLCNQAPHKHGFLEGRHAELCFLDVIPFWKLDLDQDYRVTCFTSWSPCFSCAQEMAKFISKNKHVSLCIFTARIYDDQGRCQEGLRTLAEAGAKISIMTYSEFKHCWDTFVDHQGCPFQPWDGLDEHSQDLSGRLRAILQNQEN
Sequence of Vitamin D3 receptor (Homo sapiens) (P11473 whole entry, looked up): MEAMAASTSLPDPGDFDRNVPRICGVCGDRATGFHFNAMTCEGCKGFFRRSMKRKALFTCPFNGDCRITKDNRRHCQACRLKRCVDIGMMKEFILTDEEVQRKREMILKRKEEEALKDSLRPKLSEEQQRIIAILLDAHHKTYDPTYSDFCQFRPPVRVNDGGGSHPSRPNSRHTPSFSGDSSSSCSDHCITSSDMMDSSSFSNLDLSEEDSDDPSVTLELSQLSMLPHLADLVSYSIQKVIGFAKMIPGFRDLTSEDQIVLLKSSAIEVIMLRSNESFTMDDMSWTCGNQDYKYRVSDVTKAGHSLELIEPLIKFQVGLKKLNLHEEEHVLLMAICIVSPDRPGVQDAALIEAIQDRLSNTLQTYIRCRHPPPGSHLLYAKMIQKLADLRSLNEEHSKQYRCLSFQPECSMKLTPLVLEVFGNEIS

FC(F)(F)c1ccc(OCCCOc2c(Cl)cc(OCC=C(Cl)Cl)cc2Cl)nc1
inactive: Potency [1] | Potency [2] | activation [3] -16.8% | Potency [4] | Potency [5] | activation [6] -2.38% | activation [7] 9.84% | outcome [8] | Potency [10] | Potency [11] | outcome [12] | Potency [14] | Potency [15] | max response [17] 3.21% | activation [19] 2.67% | activation [20] 0.158% | activation [21] -0.256% | max response [22] -0.598% | max response [23] -24.7% | max response [24] -6.52% | Potency [25] | max response [26] 1.93% | outcome [27]
-4.25%: max response [9]
5.75%: max response [13]
-14.8%: max response [16]
active: Potency [18] 54.5 µM

COc1cc2c(cc1OC)-c1c(O)c(OC)cc3c1[C@H](C2)N(C)CC3
inactive: Potency [29] | outcome [30]
active: Potency [28] 7.94 µM
